Test results reported in PubChem BioAssay AID434970 (Sanford-Burnham Center for Chemical Genomics, 2010).
The whole screen tested about 11,000 compounds, of which about 310 (2.8%) were called active. No stated cut-off is given here; in the data, active means activity change below about -85%; inactive means the rest. What follows is part of a selection rich in actives, with near analogues and random picks from the rest.

These compounds were tested on intestinal alkaline phosphatase [Mus musculus] (assay: activators of mouse IAP, confirmation, biochemical, luminescence, single concentration (AID 434970)). Conditions: purified mouse IAP, CDP-Star luminescence, 30 min, at 10 µM; activation factor: measured here: IAP activation factor, stronger effect = higher value; activity change, negative = activation: stronger effect = lower value.

| Structure (SMILES) | activation factor | activity change, negative = activation |
| --- | --- | --- |
| Cc1cccc(NC(=O)NC2CCCCCCC2)c1 | 2.45 | -145% (active) |
| COc1ccc(C2CC(c3cccc(Cl)c3)=NN2c2ccc(S(N)(=O)=O)cc2)cc1 (configuration not stated) | 1.79 | -78.7% (inactive) |
| C[C@H](CO)N1C[C@H](C)[C@@H](CN(C)S(=O)(=O)c2ccccc2)Oc2ccc(NC(=O)Nc3ccc4c(c3)OCO4)cc2C1=O | 1.95 | -94.6% (inactive) |
| COc1ccc(OC)c(NC2=NC3(CCCCC3)N=C(N)N2)c1 | 1.17 | -16.5% (inactive) |
| C[C@H](CO)N1C[C@H](C)[C@@H](CN(C)S(=O)(=O)c2cccs2)Oc2ccc(NC(=O)NC3CCCCC3)cc2C1=O | 2.6 | -160% (active) |
| CCc1ccc(NC(=O)C2CCN(S(=O)(=O)c3ccc4c(c3)CC(C)N4C(C)=O)CC2)cc1 (configuration not stated) | 1.49 | -48.7% (inactive) |
| Cc1oc(-c2ccc(Cl)cc2)nc1CN1CCC(C(=O)NCc2cccs2)CC1 | 1.19 | -19.5% (inactive) |
| CC(=O)c1ccc(NC(=O)Cn2nc(C)cc2C)cc1 | 0.948 | 5.2% (inactive) |
| CN1CCN(CCc2nc3cc(NC(=O)COc4ccccc4)ccc3n2C)CC1 | 0.96 | 4.05% (inactive) |
| COc1cccc(NC(=O)Nc2ccc(C(C)(C)C)cc2)c1 | 2.18 | -118% (active) |
| CC(=O)Nc1ccc(-n2cnnn2)cc1 | 1.04 | -3.5% (inactive) |
| CN1CC(COCc2ccccc2)Oc2ccccc2S1(=O)=O (configuration not stated) | 1.04 | -4.4% (inactive) |
| COc1cc(NC(=O)C2CCCN(c3ncccn3)C2)cc(OC)c1 (configuration not stated) | 1.11 | -10.6% (inactive) |
| COc1cccc(-c2nn(-c3ccccc3)cc2C(=O)NCC(=O)O)c1 | 1.08 | -8.2% (inactive) |
| C[C@]12c3[nH]c4cc(-c5ccco5)ccc4c3CCN1C(=O)[C@@H](CC(=O)NCCN1CCOCC1)C[C@@H]2C(=O)N1CCOCC1 | 0.997 | 0.25% (inactive) |
| COC(=O)[C@H]1C2CCC(C(=O)OC)(CC2)[C@H]1C(=O)OC | 0.915 | 8.55% (inactive) |
| Nc1ncnc2c1ncn2[C@@H]1O[C@H](CNC(=O)[C@@H](N)CO)[C@@H](O)[C@H]1O | 0.992 | 0.75% (inactive) |
| O=C(NCc1ccc2c(c1)CCO2)Nc1cccc(C(F)(F)F)c1 | 2.44 | -144% (active) |
| COc1ccc(C(=O)OC(C(=O)c2ccccc2)c2ccccc2)cc1 (configuration not stated) | 0.982 | 1.8% (inactive) |
| COc1cccc(NS(=O)(=O)Cc2ccccc2)c1 | 0.904 | 9.6% (inactive) |
| CCC1CCC(NC(=O)Nc2cccc(OC)c2)CC1 (configuration not stated) | 2.37 | -137% (active) |

| Structure (SMILES) | activation factor | activity change, negative = activation |
| --- | --- | --- |
| C#CCOCCOCCOCCNc1nc(N2CCN(C(=O)[C@H](Cc3cc4ccccc4[nH]3)n3cc([C@@H](N)C(C)CC)nn3)CC2)nc(N2CCN(C(=O)[C@H](Cc3cc4ccccc4[nH]3)n3cc([C@@H](N)Cc4ccc(O)cc4)nn3)CC2)n1 (some centres not stated) | 1.43 | -42.8% (inactive) |
| CC(C)(C)OC(=O)N[C@@H](Cc1ccccc1)c1nnc(SCC(=O)O)o1 | 0.956 | 4.4% (inactive) |
| Cc1nc(SCN2C(=O)c3ccccc3C2=O)n[nH]1 | 0.945 | 5.55% (inactive) |
| Cc1cc(C)cc(NC(=O)NC2CCN(CC(=O)Nc3cccc(Cl)c3C)CC2)c1 | 1.68 | -68.1% (inactive) |
| COc1ccc(-n2ncc3c(=O)n(CC(=O)N4c5ccccc5CC4C)cnc32)cc1 (configuration not stated) | 1 | -0.2% (inactive) |
| O=S(=O)(N[C@H](CO)c1ccccc1)c1ccc(Br)cc1F | 1.03 | -2.75% (inactive) |
| CCCCNC(=O)C(C)N(CCN(C)C)C(=O)CCCN1C(=O)NC(c2ccc(Cl)cc2)C(C(=O)OCc2ccccc2)=C1C (configuration not stated) | 1.19 | -18.9% (inactive) |
| Cc1ccc(S(=O)(=O)N(CC(=O)Nc2cccc(N(C)S(C)(=O)=O)c2)c2ccc(Cl)c(Cl)c2)cc1 | 1.73 | -73.1% (inactive) |
| Cc1cc(NC(=O)Nc2ccc(Cl)cc2)n(-c2ccccc2)n1 | 2.07 | -107% (active) |
| Cc1ccc(N2C(=O)/C(=C/c3ccco3)SC2=S)cc1 | 0.396 | 60.5% (inactive) |
| COC(=O)c1ccc(S(=O)(=O)N2CCCCCC2)cc1 | 0.874 | 12.6% (inactive) |
| COc1cc(-c2nnc(COC(=O)CSc3cc(C)c4ccccc4n3)o2)cc(OC)c1OC | 0.99 | 0.95% (inactive) |
| CCCOc1ccc(Oc2cc(C)nc(SC)n2)nn1 | 1.01 | -1% (inactive) |
| COc1cccc(C(=O)NC2CCN(C(=O)N3CCCCC3)CC2)c1 | 1.09 | -9.3% (inactive) |
| COc1cc2oc(=O)cc(-c3ccc(-c4ccc(C)cc4)cc3)c2c(OC)c1OC | 0.934 | 6.55% (inactive) |
| O=C(Nc1cc(Cl)cc(Cl)c1)Nc1cnccn1 | 1.97 | -96.5% (active) |
| CC(C)(C)N(C(=O)Cn1nnc(-c2ccc(F)cc2)n1)C(C(=O)NC1CCCC1)c1ccncc1 (configuration not stated) | 0.935 | 6.5% (inactive) |
| O=C(Cc1ccccc1Cl)Nc1cccc(S(=O)(=O)N2CCCCCC2)c1 | 1.61 | -60.6% (inactive) |
| CC(C)N1CC2=C(OC(N)=C(C#N)C2c2cccnc2)/C(=C/c2cccnc2)C1 (configuration not stated) | 0.917 | 8.3% (inactive) |
| CC[C@H](C)Cc1cn([C@@H](CCCCNC(=O)OC(C)(C)C)C(=O)NCCCCCCCCCCC(=O)N2CCN(C(=O)OC(C)(C)C)CC2)nn1 | 1.57 | -56.9% (inactive) |
| COc1ccccc1CN1CCN(S(=O)(=O)c2ccccc2)CC1 | 0.897 | 10.3% (inactive) |

| Structure (SMILES) | activation factor | activity change, negative = activation |
| --- | --- | --- |
| COc1ccc(C2C(C#N)=C(N)N(c3sc4c(c3C#N)CCCC4)C3=C2C(=O)CC(C)(C)C3)cc1OC (configuration not stated) | 0.851 | 14.9% (inactive) |
| COc1ccc(NC(=O)Nc2ccc3c(c2)C(=O)N([C@H](C)CO)C[C@H](C)[C@@H](CN(C)C(=O)Nc2ccccc2)O3)cc1 | 1.59 | -59.5% (inactive) |
| O/N=C1/CC/C(=N\O)c2nn(-c3ccccc3)nc21 | 0.893 | 10.7% (inactive) |
| O=C(Nc1ccccc1)Nc1cccc2ccccc12 | 1.79 | -78.8% (inactive) |
| CC(C)OCCCNC(=O)C(=O)NCCCOC(C)C | 0.962 | 3.8% (inactive) |
| COc1ccc(NC(=O)Nc2ccc3c(c2)C(=O)N([C@H](C)CO)C[C@H](C)[C@@H](CN(C)C(=O)Nc2ccc4c(c2)OCO4)O3)cc1 | 1.63 | -62.9% (inactive) |
| c1ccc(-n2nnnc2SCc2cccc3nsnc23)cc1 | 0.908 | 9.2% (inactive) |
| CSc1ccccc1NC(=O)Nc1cccc(Cl)c1 | 1.48 | -48.5% (inactive) |
| FC(F)(F)c1nnc2sc(-c3cccs3)nn12 | 0.967 | 3.3% (inactive) |
| COc1ccc(Cc2nc3ccc(C(=O)NCc4ncc(C)[nH]4)cc3o2)cc1OC | 0.927 | 7.3% (inactive) |
| CCOC(=O)c1c(C)[nH]c(C(=O)CSc2nnc(CC(C)c3ccccc3)o2)c1C (configuration not stated) | 0.943 | 5.7% (inactive) |
| COc1cc(OC)c(C2N(c3ccccn3)C(=O)C3CCCN32)cc1OC (configuration not stated) | 1.11 | -10.6% (inactive) |
| COc1ccc(C2CC(c3cccc(C(F)(F)F)c3)=NN2c2ccc(S(N)(=O)=O)cc2)cc1 (configuration not stated) | 1.51 | -50.8% (inactive) |
| Cc1cc(Cn2nc(-c3ccccc3)cc2C(=O)NCc2cccc(Br)c2)on1 | 3.29 | -230% (active) |
| COc1ccc(CNc2ncnc3c2[nH]c2ccccc23)cc1 | 2.71 | -171% (active) |
| COC(=O)c1ccc(N2CCN(C)CC2)c(NC(=O)c2cc3ccccc3o2)c1 | 1.03 | -3.1% (inactive) |
| COc1cccc(NC(=O)NC(C)C2CC3CCC2C3)c1 (configuration not stated) | 1.97 | -96.6% (active) |
| CCN(CC)S(=O)(=O)c1ccc(NC(=O)Nc2cccc(C(F)(F)F)c2)cc1 | 2.03 | -103% (active) |
| CCn1c(CSc2nc3ccccc3[nH]2)nc2cc(C(=O)O)ccc21 | 0.865 | 13.6% (inactive) |
| COc1ccc(C2C(C(=O)Nc3ccccc3)=C(C)N=C3SCC(=O)N32)cc1 (configuration not stated) | 0.843 | 15.7% (inactive) |
| Cc1cc(NC(=O)Nc2cc(C)nn2-c2ccccc2)n(-c2ccccc2)n1 | 0.992 | 0.75% (inactive) |

| Structure (SMILES) | activation factor | activity change, negative = activation |
| --- | --- | --- |
| O=S1(=O)CC(O)C(Nc2ccccc2)C1 (configuration not stated) | 0.942 | 5.85% (inactive) |
| COc1ccc(CCNC(=O)CC2COc3ccccc3O2)cc1OC (configuration not stated) | 1.06 | -5.55% (inactive) |
| Cc1occc1-c1nnc(SCC(=O)Nc2ccc3c(c2)OCO3)n1CC1CCCO1 (configuration not stated) | 0.919 | 8.1% (inactive) |
| Cc1cccc(N2O[C@H]3C=CC2CCCC3)n1 | 1.02 | -2.2% (inactive) |
| Cc1cccc(-c2noc(CCC(=O)N3CCN(c4cc(C)ccc4C)CC3)n2)c1 | 0.938 | 6.25% (inactive) |
| O=C(CCN1CCN(C/C=C/c2ccccc2)CC1)Nc1ccccc1 | 1.08 | -8% (inactive) |
| CC1=NN(/C(=N\c2nnc(C)s2)Nc2ccc(C(C)(C)C)cc2)[C@H](c2ccc(C)cc2)S1 | 0.976 | 2.45% (inactive) |
| S=C(NCc1ccc(Cl)cc1Cl)Nc1ccccc1 | 1.41 | -41% (inactive) |
| CNC[C@@H]1Oc2ccc(NC(=O)Nc3ccccc3)cc2C(=O)N([C@@H](C)CO)C[C@H]1C | 1.61 | -61.5% (inactive) |
| Cc1ccc(NC(=S)NC2CCSc3ccccc32)cc1 (configuration not stated) | 1.37 | -36.6% (inactive) |
| FC(F)Sc1ccc(NC(=S)NC2CCCC2)cc1 | 1.23 | -22.6% (inactive) |
| Cn1nnnc1SCC(=O)Nc1ccc(Oc2ccccc2)cc1 | 0.952 | 4.85% (inactive) |
| Cc1ccc(SCCNC(=S)Nc2ccc(C)c(C)c2)cc1 | 1.46 | -45.9% (inactive) |
| O=C(Nc1cc(Cl)cc(Cl)c1)C1CCC(=O)N1Cc1ccccc1Cl (configuration not stated) | 1.71 | -70.5% (inactive) |
| COCCN(CC(=O)NCc1ccc2c(c1)OCO2)C(=O)CCC(=O)Nc1nccs1 | 0.99 | 1% (inactive) |
| Cc1ccc(CNC(=O)Nc2ccc3c(c2)N(C)C(=O)CS3)cc1 | 1.78 | -78% (inactive) |
| OC[C@@H]1[C@@H](c2ccccc2)C(c2cccc(Cl)c2)=NN1c1ccccc1 | 2.28 | -128% (active) |
| S=C(Nc1ccc(Cl)c(Cl)c1)NC1CCCCC1 | 1.9 | -90.1% (inactive) |
